# Measured values: ChEMBL document CHEMBL1157539, “Thousands of chemical starting points for antimalarial lead identification” (Nature, 2010)
# What was measured:
# Type in all cases: functional
# Plasmodium falciparum [1] = test: GSK_TCMDC: Inhibition of Plasmodium falciparum 3D7 in whole red blood cells, using parasite LDH activity as an index of growth. Test compounds present at 2uM
# Plasmodium falciparum [2] = test: GSK_TCMDC: Inhibition of Plasmodium falciparum Dd2 in whole red blood cells, using parasite LDH activity as an index of growth. Test compounds present at 2uM
# HepG2 = test: GSK_TCMDC: Percent inhibition of human HepG2 cell line. Test compounds present at 10uM.
SMILES,Inhibition (Plasmodium falciparum [1]),Inhibition (Plasmodium falciparum [2]),Inhibition (HepG2)
CCN(CC)CCCC(C)Nc1cc(C)nc2cc(Cl)ccc12 (centres undefined),100%,7%,9%
O=C(O)C(F)(F)F.c1ccc(CN2CCC(NCc3ccc(-c4ccc(CNCc5cccnc5)cn4)cc3)CC2)cc1,97%,13%,0%
CC(O)C1CCCCN1C(=O)c1ccc(-c2ccc(-c3nc4cc(F)ccc4[nH]3)cc2)cc1 (centres undefined),100%,99%,43%
COc1ccc(-c2cccc(NC(=O)c3cccc(Cl)c3)c2)cc1CN1CCCC1.O=C(O)C(F)(F)F,99%,66%,45%
CCCc1cc(=O)[nH]c(-n2nc(C)cc2NC(=O)c2cc3ccccc3o2)n1,90%,63%,39%
CCOc1cc2ncnc(Nc3ccc(OCc4ccccc4F)c(Cl)c3)c2cc1OCC.Cl,100%,74%,4%
Cc1[nH]c(C)c(-c2ccc(-c3ccccc3Cl)nc2)c(=O)c1Cl,98%,97%,0%
CCCCC(=O)Nc1ccc(Nc2nc(C)cc(N3CCCC3)n2)cc1,100%,67%,38%
Nc1nonc1-c1nc2c(-c3cccc(Cl)c3)nccc2n1CCCNC(=O)Cc1ccc(Cl)cc1,94%,92%,0%
CCCCCCC1(C)N=C(N)N=C(N)C1c1ccc(Cl)c(Cl)c1.Cl (centres undefined),94%,43%,18%
O=C(/C=N/O)Nc1ccccc1[N+](=O)[O-],99%,0%,0%
CCn1cc(CN2CCCC(C(=O)Nc3ccc(-c4nc5ccccc5[nH]4)cc3)C2)cn1 (centres undefined),100%,26%,8%
Cl.O=C(Nc1cccc2ccccc12)N1CCc2cc3nccc(N4CCN5CCC[C@H]5C4)c3cc21,99%,86%,11%
CCS(=O)(=O)c1ccc(-c2cnc3[nH]cc(-c4ccc(N)cc4)c3c2)cc1,92%,99%,24%
COc1ccc(NC(=O)[C@H](CC(C)C)Nc2cc(C)nc(NCCc3ccccc3)n2)cc1.O=C(O)C(F)(F)F,100%,74%,13%
COc1ccc(Nc2nc(NC3CCN(C)CC3)cc(-c3ccc(OC)cc3)n2)cc1,100%,51%,62%
Cc1[nH]c(C)c(-c2ccc(C#Cc3ccc(F)cc3F)cc2)c(=O)c1Br,97%,98%,11%
CC(=O)Nc1nc(C(=O)Nc2ccc(-c3cccc(-c4nc5cccc(C)c5[nH]4)c3)cc2)cs1,100%,73%,100%
N#Cc1ccc(CN2CCC(Oc3ccc(NC(=O)c4cccs4)cc3)CC2)cc1.O=C(O)C(F)(F)F,83%,82%,10%
CC(C)(C)c1ccc(CN2CCCCC(NC(=O)c3cc(-c4ccccc4Cl)cs3)C2)cc1.O=C(O)C(F)(F)F (centres undefined),100%,98%,3%
COc1cc2s/c(=N\C(=O)c3cccc([N+](=O)[O-])c3)n(C)c2cc1OC,92%,79%,5%
C[C@@H](Oc1cc(-n2cnc3ccc(OCC4CCN(S(C)(=O)=O)CC4)cc32)sc1C(N)=O)c1ccccc1C(F)(F)F,84%,50%,31%
COc1ccc(C2CC(=O)C3=C(C2)NC(C)=C(C(=O)OC2CCCC2)C3c2cccc(O)c2)cc1 (centres undefined),88%,83%,0%
O=C(O)C(F)(F)F.Oc1ccc(CCCNc2nc(NCc3cccc4ccccc34)nc(NC3CCNCC3)n2)cc1,91%,0%,8%
O=C(/C=C/c1ccc(Cl)c(Cl)c1)NCCCCCN1CCC(NC(=O)Nc2cccc(Cl)c2F)CC1,100%,30%,75%
CCCCCCNCCOc1ccc(-c2nc(-c3ccccc3)c(-c3ccccc3)[nH]2)cc1,98%,39%,14%
O=C(O)C(F)(F)F.c1cc(-c2ccc(CN3CCN(c4ccncc4)CC3)cc2)cc(-c2nc3ccccc3[nH]2)c1,100%,100%,61%
CCC(=O)N1CCc2cc(Br)cc(S(=O)(=O)N3CC(C)CC(C)C3)c21 (centres undefined),85%,84%,5%
